From PubChem BioAssay AID1159580 (chemical genetic matrix, 2015)
The whole screen tested about 5,500 compounds, of which about 2,000 (36%) were called active. About 18% were inconclusive and are not listed. Rule as the data show it: active = normalized growth mostly below about 0.91 (no sharp cut-off); inconclusive = no clear call, values can overlap the other calls; inactive = mostly above about 0.92. Some of the results follow.

Assay: chemical genetic growth profiling, strain panel (AID 1159580);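 also: tested at 20 µM; growth read once vehicle control cultures reached saturation at 30 °C; 1 = growth at the plate median or of vehicle wells; lower values mean less growth of the strain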
Details: S. cerevisiae deletion strains, growth OD
[1] = locus YAR019C, strain CDC15, hits give low values
[2] = locus YBL105C, strain PKC1, hits give low values
[3] = locus YBR135W, strain CKS1, hits give low values
[4] = locus YBR136W, strain MEC1, hits give low values
[5] = locus YBR160W, strain CDC28, hits give low values
[6] = locus YDL017W, strain CDC7, hits give low values
[7] = locus YDL028C, strain MPS1, hits give low values
[8] = locus YDL101C, strain DUN1, hits give low values
[9] = locus YDL108W, strain KIN28, hits give low values
[10] = locus YDL132W, strain cdc53, hits give low values
[11] = locus YDL214C, strain PRR2, hits give low values
[12] = locus YDR052C, strain DBF4, hits give low values
[13] = locus YDR054C, strain cdc34, hits give low values
[14] = locus YDR226W, strain ADK1, hits give low values
[15] = locus YDR477W, strain SNF1, hits give low values
[16] = locus YER123W, strain YCK3, hits give low values
[17] = locus YER133W, strain GLC7, hits give low values
[18] = locus YFL009W, strain cdc4, hits give low values
[19] = locus YFL029C, strain CAK1, hits give low values
[20] = locus YFR003C, strain YPI1, hits give low values
[21] = locus YFR019W, strain FAB1, hits give low values
[22] = locus YFR028C, strain CDC14, hits give low values
[23] = locus YGR040W, strain KSS1, hits give low values
[24] = locus YGR052W, strain FMP48, hits give low values
[25] = locus YGR092W, strain DBF2, hits give low values
[26] = locus YHR030C, strain SLT2, hits give low values
[27] = locus YHR079C, strain IRE1, hits give low values
[28] = locus YHR082C, strain KSP1, hits give low values
[29] = locus YHR205W, strain SCH9, hits give low values
[30] = locus YIL147C, strain SLN1, hits give low values
[31] = locus YJL095W, strain BCK1, hits give low values
[32] = locus YJL128C, strain PBS2, hits give low values
[33] = locus YJL157C, strain FAR1, hits give low values
[34] = locus YJR016C, strain ILV3, hits give low values
[35] = locus YJR066W, strain TOR1 (second series), hits give low values
[36] = locus YJR066W, strain TOR1, hits give low values
[37] = locus YKL048C, strain ELM1, hits give low values
[38] = locus YKL101W, strain HSL1, hits give low values
[39] = locus YKL193C, strain SDS22, hits give low values
[40] = locus YKL203C, strain TOR2, hits give low values
[41] = locus YLR113W, strain HOG1, hits give low values
[42] = locus YLR133W, strain CKI1, hits give low values
[43] = locus YLR403W, strain SFP1, hits give low values
[44] = locus YML070W, strain DAK1, hits give low values
[45] = locus YMR001C, strain CDC5, hits give low values
[46] = locus YMR205C, strain PFK2 (second series), hits give low values
[47] = locus YMR277W, strain FCP1, hits give low values
[48] = locus YNL006W, strain LST8, hits give low values
[49] = locus YNL020C, strain ARK1, hits give low values
[50] = locus YNL161W, strain CBK1, hits give low values
[51] = locus YNL183C, strain NPR1, hits give low values
[52] = locus YNL207W, strain RIO2, hits give low values
[53] = locus YNL222W, strain SSU72, hits give low values
[54] = locus YNL307C, strain MCK1 (second series), hits give low values
[55] = locus YOL078W, strain AVO1, hits give low values
[56] = locus YOL136C, strain PFK27, hits give low values
[57] = locus YOR061W, strain CKA2, hits give low values
[58] = locus YOR119C, strain RIO1, hits give low values
[59] = locus YOR231W, strain MKK1, hits give low values
[60] = locus YOR329C, strain SCD5, hits give low values
[61] = locus YPL031C, strain PHO85, hits give low values
[62] = locus YPL153C, strain RAD53, hits give low values
[63] = locus YPL204W, strain HRR25, hits give low values
[64] = locus YPL209C, strain IPL1, hits give low values
[65] = locus YPL256C, strain CLN2, hits give low values
[66] = locus YPR025C, strain CCL1, hits give low values
[67] = locus YPR106W, strain ISR1, hits give low values
[68] = locus YPR111W, strain DBF20, hits give low values
[69] = strain NNK1, hits give low values
[70] = strain TSCII, hits give low values

Measured: normalized growth

O=C1OC(c2ccccc2)=C/C1=C/c1ccccc1
active: [11] 0.604 | [15] 0.635 | [23] 0.674 | [24] 0.353 | [26] 0.506 | [28] 0.522 | [29] 0.514 | [36] 0.461 | [40] 0.614 | [41] 0.714 | [43] 0.611 | [51] 0.188 | [58] 0.519 | [65] 0.793
inactive: [1] 0.952 | [2] 0.953 | [3] 0.942 | [4] 0.953 | [5] 0.943 | [6] 0.95 | [7] 0.923 | [8] 0.966 | [9] 0.925 | [10] 0.96 | [12] 0.969 | [13] 0.962 | [14] 0.944 | [16] 0.869 | [17] 0.725 | [18] 0.961 | [19] 0.925 | [20] 0.956 | [21] 0.946 | [22] 0.948 | [25] 0.855 | [27] 0.934 | [30] 0.955 | [31] 0.669 | [32] 1 | [33] 0.761 | [34] 0.954 | [35] 0.861 | [37] 0.889 | [38] 0.797 | [39] 0.948 | [42] 0.843 | [44] 0.892 | [45] 0.951 | [46] 0.843 | [47] 0.918 | [48] 0.956 | [49] 0.9 | [50] 0.945 | [52] 0.951 | [53] 0.932 | [54] 0.95 | [55] 0.954 | [56] 0.914 | [57] 0.844 | [59] 0.943 | [60] 0.961 | [61] 0.758 | [62] 0.798 | [63] 0.839 | [64] 0.947 | [66] 0.945 | [67] 0.981 | [68] 0.964 | [69] 0.949 | [70] 0.93

NC(=O)c1ccc(OCC(O)CN2CC=C(c3ccc(F)cc3)CC2)cc1 (stereo not given)
inactive: locus YAL040C, strain CLN3, hits give low values 1.06 | locus YCL061C, strain MRC1 (second series), hits give low values 0.982 | locus YDR150W, strain NUM1, hits give low values 1.01 | locus YDR363W, strain ESC2, hits give low values 0.964 | locus YER002W, strain NOP16, hits give low values 1.01 | locus YMR263W, strain SAP30, hits give low values 0.98 | locus YMR307W, strain GAS1, hits give low values 0.998 | locus YNL128W, strain TEP1, hits give low values 1.01 | locus YNL175C, strain NOP13, hits give low values 1.03 | locus YNL197C, strain WHI3, hits give low values 1 | locus YNL224C, strain SQS1, hits give low values 1.01 | locus YNL322C, strain KRE1, hits give low values 0.962 | locus YOR083W, strain WHI5 (second series), hits give low values 1 | locus YPL055C, strain LGE1, hits give low values 0.98

COc1ccc(N=C2SCC(c3ccc(C)cc3)=NN2CCO)cc1
inactive: [1] 0.975 | [2] 0.985 | [3] 0.979 | [4] 0.972 | [5] 0.982 | [6] 0.982 | [7] 0.971 | [8] 0.982 | [9] 0.981 | [10] 0.98 | [11] 0.975 | [12] 0.988 | [13] 0.979 | [14] 0.981 | [15] 0.958 | [16] 0.943 | [17] 0.971 | [18] 0.972 | [19] 0.964 | [20] 0.98 | [21] 0.985 | [22] 0.972 | [23] 0.961 | [24] 1.01 | [25] 0.947 | [26] 0.95 | [27] 0.968 | [28] 0.991 | [29] 0.987 | [30] 0.977 | [31] 0.973 | [32] 0.955 | [33] 0.979 | [34] 0.979 | [35] 0.925 | [36] 0.962 | [37] 0.997 | locus YKL067W, strain YNK1, hits give low values 0.971 | [38] 0.976 | [39] 0.975 | [40] 1.02 | [41] 0.915 | [42] 0.976 | [43] 0.976 | [44] 0.956 | [45] 0.984 | [46] 0.971 | [47] 0.978 | [48] 0.986 | [49] 0.983 | [50] 0.978 | [51] 0.941 | [52] 0.978 | [53] 0.972 | [54] 0.98 | [55] 0.977 | [56] 0.96 | [57] 0.983 | [58] 0.999 | [59] 0.963 | [60] 0.983 | [61] 0.969 | [62] 0.97 | [63] 0.961 | [64] 0.977 | [65] 0.946 | [66] 0.985 | [67] 0.979 | [68] 0.968 | [69] 0.983 | [70] 0.982
